Data published in PubChem BioAssay AID2589 (National Center for Advancing Translational Sciences (NCATS), 2010).
Active and inactive are the calls of the source. Calls follow the shape of the dose curve; as a rule, active = well fitted curve in the direction sought with a large enough effect; inactive = no such curve, though single readings can be large or run the other way.

Target: Lysosomal acid glucosylceramidase (Homo sapiens) (UniProt P04062)
Experiment: qHTS Assay for Inhibitors and Activators of N370S glucocerebrosidase as a Potential Chaperone Treatment of Gaucher Disease: Chaperone Activity in Non-Gauche Fibroblasts After Multi-day Incubation with Compound
Details: Wild-type fibroblasts, GC immunofluorescence, 5-day incubation
Description: NIH Chemical Genomics Center [NCGC] NIH Molecular Libraries Probe Production Centers Network [MLPCN] MLPCN Grant: MH086442-01 Assay Submitter (PI): Wei Zheng Glucocerebrosidase (GC) catalyzes the hydrolysis of beta-glucocerebroside to glucose and ceramide in lysosomes. Mutations in the glucocerebrosidase gene result in Gaucher disease, an autosomal recessive lysosomal storage disorder. Many of the mutations encountered in patients with Gaucher disease are missense alterations that may cause misfolding, decreased stability and/or mistrafficking of this lysosomal protein. […] These inhibitors include iminosugar analogs and three non-iminosugar inhibitors identified from a previous HTS of 62,000 compounds with the wild type recombinant enzyme. However, the enhancement of enzyme activity by the chaperone action of an enzyme inhibitor must be balanced against the direct inhibition of the enzyme. An enzyme activator could also function as a chaperone by binding to the enzyme and helping to correct its misfolding and mistrafficking. […] This assay attempts to quantitate translocated glucocerebrosidase protein in patient-derived fibroblasts following extended compound incubation. […]
NCGC Assay Protocol Summary: 1. […] Visualized using a fluorescence microscope and the intensity of fluorescence in the selected areas were calculated. […]

Sequence of Lysosomal acid glucosylceramidase (Homo sapiens) (P04062 whole entry, looked up): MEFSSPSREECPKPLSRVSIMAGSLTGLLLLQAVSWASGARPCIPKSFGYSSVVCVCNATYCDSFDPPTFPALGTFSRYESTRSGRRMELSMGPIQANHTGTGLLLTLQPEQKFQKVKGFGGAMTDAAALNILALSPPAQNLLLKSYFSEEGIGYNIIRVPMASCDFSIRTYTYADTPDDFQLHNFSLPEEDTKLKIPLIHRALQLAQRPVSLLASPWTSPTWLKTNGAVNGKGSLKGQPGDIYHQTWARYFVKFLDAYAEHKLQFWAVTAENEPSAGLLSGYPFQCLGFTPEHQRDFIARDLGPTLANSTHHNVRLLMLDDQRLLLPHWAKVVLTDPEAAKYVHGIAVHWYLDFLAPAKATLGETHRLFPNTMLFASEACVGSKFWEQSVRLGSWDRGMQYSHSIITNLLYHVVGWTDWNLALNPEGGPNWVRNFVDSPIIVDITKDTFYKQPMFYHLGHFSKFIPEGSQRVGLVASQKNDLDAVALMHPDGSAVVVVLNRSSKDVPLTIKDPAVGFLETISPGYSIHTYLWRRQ

Row | Compound | Potency
1 | S=C(NCCCc1cnc[nH]1)NCCCN(Cc1ccc(Cl)c(Cl)c1)c1ccc(Br)cn1 | 708 nM (active)
2 | O=S(=O)(c1ccc2ccccc2c1)N1CCN(c2nc(-c3cccs3)nc3ccccc23)CC1 | 1260 nM (active)
